We go through 14 sequences from PMC5700166.

The target in the assay is T1, GST-Aq-NF-kB (Amphimedon queenslandica, UniProt A9Y5G7 2-389).
T1 sequence: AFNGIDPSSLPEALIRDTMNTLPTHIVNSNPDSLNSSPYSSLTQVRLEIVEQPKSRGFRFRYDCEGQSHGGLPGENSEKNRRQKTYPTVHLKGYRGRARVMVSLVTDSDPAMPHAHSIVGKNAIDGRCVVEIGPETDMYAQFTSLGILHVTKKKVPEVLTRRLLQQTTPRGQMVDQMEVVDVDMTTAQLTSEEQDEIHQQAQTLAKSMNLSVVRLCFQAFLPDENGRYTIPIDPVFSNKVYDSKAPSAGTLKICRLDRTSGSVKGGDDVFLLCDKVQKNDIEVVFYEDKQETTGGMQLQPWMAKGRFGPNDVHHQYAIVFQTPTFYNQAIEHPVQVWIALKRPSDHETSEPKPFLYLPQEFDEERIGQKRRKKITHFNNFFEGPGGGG
Kind of assay: protein-binding microarray (PBM); PBM: ~300 nM protein, 6 mM HEPES pH 7.8, 80 mM KCl, 0.5 mM EDTA, 0.5 mM EGTA, 6% glycerol, 35 ng/ul poly-dIdC, 1% milk, 1 h, room temperature; Ap Aiptasia and Nv Nematostella (sea anemones) / Co Capsaspora / Aq Amphimedon (sponge) / Dm Drosophila / Hu human; RHD is the Rel homology domain; high values mean tight binding. As to conditions: dsDNA, one strand shown.
On to “CCGATTAACATCAAAGAATTTCCTGATGTTAATCGGGTCTTGATTCGCTTGACGCTGCTG”, for which the binding signal was 1.45 z-score.

On to “CCGATTAACATCAAGATCCCTTGTGATGTTAATCGGGTCTTGATTCGCTTGACGCTGCTG”, for which the binding signal turned out to be 1.08 z-score. With “CCGATTAACATCAGGAAATCTCCTGATGTTAATCGGGTCTTGATTCGCTTGACGCTGCTG” the figure was 1.25 z-score; with “CCGATTAACATCACGGACTGTCCTGATGTTAATCGGGTCTTGATTCGCTTGACGCTGCTG”, 2.22 z-score. With “CCGATTAACATCAAGGATTGCCCTGATGTTAATCGGGTCTTGATTCGCTTGACGCTGCTG” the figure was 1.51 z-score; with “CCGATTAACATCAGGAGATTCCATGATGTTAATCGGGTCTTGATTCGCTTGACGCTGCTG”, 1.66 z-score; with “CCGATTAACATCACGGCAATTCCTGATGTTAATCGGGTCTTGATTCGCTTGACGCTGCTG”, 1.38 z-score.

“CCGATTAACATCACGGAATCTCCTGATGTTAATCGGGTCTTGATTCGCTTGACGCTGCTG”: the binding signal turned out to be 2.17 z-score. On to “CCGATTAACATCAAGAAATTCCTTGATGTTAATCGGGTCTTGATTCGCTTGACGCTGCTG”, for which the binding signal is 1.02 z-score.

As for “CCGATTAACATCAAAATTTTCCATGATGTTAATCGGGTCTTGATTCGCTTGACGCTGCTG”, the binding signal came to 1.14 z-score. The result for “CCGATTAACATCAAAATTTCCGCTGATGTTAATCGGGTCTTGATTCGCTTGACGCTGCTG” reads 1.48 z-score; that for “CCGATTAACATCAGGAACTGCCCTGATGTTAATCGGGTCTTGATTCGCTTGACGCTGCTG”, 2.36 z-score.

In the case of “CCGATTAACATCAAGGACATTCCTGATGTTAATCGGGTCTTGATTCGCTTGACGCTGCTG”, the binding signal amounted to 1.43 z-score. “CCGATTAACATCACGGATTTTCCTGATGTTAATCGGGTCTTGATTCGCTTGACGCTGCTG” registered a binding signal of 3.35 z-score.
